Source: PubChem (several laboratories)
Mtb UGM inh: inhibitors of M. tuberculosis UDP-galactopyranose mutase; P9WIQ1; purified UGM, fluorescence polarization probe displacement; inhibition, % at 10 µM; 320,000 tested, 0.06% active; AID 504406; in the data active means inhibition above about 10%, passing the limit was not always enough
RecA intein inh: inhibitors of M. tuberculosis RecA intein splicing | 290,000 tested, 0.75% active | P9WHJ3 | cell-free RecA intein splicing, fluorescence | inhibition, % (no concentration beside the values); in the data active means inhibition above about 30%
FadD28 FP inh: blocks FadD28 binding to the bisubstrate probe. fluorescence polarization. inhibition, % at 12.5 µM. 360,000 tested, 0.22% active; in the data active means inhibition above about 8.5%, passing the limit was not always enough
TcdB GH inh: inhibitors of Clostridioides difficile toxin B glycohydrolase; inhibition, % at 9.99 µM; P18177; TcdB glycohydrolase enzymatic assay, plate reader; 350,000 tested, 0.24% active; in the data active means inhibition above about 10%
BioA inh: inhibitors of Mycobacterium tuberculosis BioA enzyme; purified M. tuberculosis BioA enzyme, plate reader; inhibition, % at 9.99 µM; 360,000 tested, 0.096% active; AID 602481; in the data active means inhibition above about 40%
Rv3671c protease: inhibitors of M. tuberculosis serine protease Rv3671c. P9WHR9. inhibition, % at 5.96 µM. 320,000 tested, 0.048% active. AID 2606; in the data active means inhibition above about 38%;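 further: extracellular domain of Rv3671c used as enzyme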
Target sequence (P9WHR9 whole entry, looked up, the tested form may be a part): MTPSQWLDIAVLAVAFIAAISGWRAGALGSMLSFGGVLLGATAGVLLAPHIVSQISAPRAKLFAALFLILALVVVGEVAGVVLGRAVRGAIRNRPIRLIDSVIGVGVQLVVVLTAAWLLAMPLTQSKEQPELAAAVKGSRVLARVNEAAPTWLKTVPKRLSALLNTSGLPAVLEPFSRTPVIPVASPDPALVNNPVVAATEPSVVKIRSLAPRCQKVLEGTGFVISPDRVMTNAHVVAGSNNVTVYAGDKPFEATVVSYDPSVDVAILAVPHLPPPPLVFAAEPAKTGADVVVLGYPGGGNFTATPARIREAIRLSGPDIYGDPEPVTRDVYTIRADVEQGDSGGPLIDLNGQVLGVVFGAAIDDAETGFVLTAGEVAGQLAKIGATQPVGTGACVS
GFP chromo cs: counter-screen GFP chromophore formation inhibition. shares compounds with RecA intein inh. cell-free GFP chromophore formation, fluorescence. 2,100 tested, 83% active. AID 434968. EC50, µM; call rule not given here
Numbers stand for hits; i = inactive; ? = inconclusive; nt = not tested or not shown. This is a sample that favours compounds with a hit; in the whole collection about 0.9% have one here.

SMILES	Mtb UGM inh	RecA intein inh	FadD28 FP inh	TcdB GH inh	BioA inh	Rv3671c protease	GFP chromo cs
O=C(CCl)c1ccc(Cc2ncc(C(F)(F)F)cc2Cl)s1	i	79	i	nt	i	i	3.4
C[C@@H]1CCCCO[C@H](CN(C)S(C)(=O)=O)[C@@H](C)CN([C@@H](C)CO)C(=O)c2cc(NC(=O)C3CCCCC3)ccc2O1	nt	nt	nt	i	i	nt	nt
O=C1NC(=O)N(c2ccccc2)C(=O)/C1=C\c1ccc([N+](=O)[O-])s1	i	i	nt	i	nt	i	nt
Cc1[nH][nH]c(=O)c1C(c1ccc(-c2ccc(F)cc2)o1)c1c(C)[nH][nH]c1=O	i	97	i	i	nt	i	0.58
CCCNC(=O)N1CC2(CN(C)C2)c2c(n(C)c3cc(OC)ccc23)[C@H]1CO	nt	nt	nt	i	nt	nt	nt
Cc1nnc(N/N=C/c2c(Cl)cccc2Cl)n1N	i	i	i	i	nt	i	nt
O=C(O)c1cccc(Nc2ccc([N+](=O)[O-])c3nonc23)c1	i	i	i	i	nt	i	nt
Cn1ncnc2c(=O)n(C)c(=O)nc1-2	i	97	?	nt	i	i	0.09
Cc1ccc(-c2nnc(Sc3nc4ccccc4o3)c3ccccc23)cc1	i	77.3	i	nt	i	i	0.931
COc1cc(/C=C2/C(=O)NN(c3ccc(F)cc3)C2=O)cc(Cl)c1O	i	i	i	i	i	i	nt
COc1ccc(C2C(C#N)=C(N)Oc3n[nH]c(C)c32)cc1Cn1nnc2ccccc21 (stereo not given)	i	60.5	i	i	i	i	13.4
C[C@@H]1CN([C@H](C)CO)C(=O)c2cccc(NC(=O)C3CCCCC3)c2O[C@@H]1CN(C)C(=O)Nc1ccc(F)cc1	nt	nt	nt	i	i	nt	nt
COc1cc(/C=C2/SC(=S)NC2=O)ccc1OS(=O)(=O)c1ccc(C)cc1	i	36	i	nt	nt	i	23
Cc1[nH][nH]c(=O)c1C(c1ccc(-c2ccc(Cl)c(Cl)c2)o1)c1c(C)[nH][nH]c1=O	i	97	i	nt	i	i	0.66
CC1=NN(c2ccccc2)C(=O)/C1=C/c1cccc(C)c1	i	92.5	i	i	i	i	2.26
Cc1ccccc1N1C(=O)C(Cl)=C(N2CCOCC2)C1=O	i	59.2	i	i	i	i	12.2
CCOC(=O)c1nn(-c2ccccc2C)c(=O)c2c(N)scc12	i	48	i	i	nt	i	i
CC(C)NC(=S)NC1(C)CCS(=O)(=O)C1 (stereo not given)	i	47.6	i	nt	nt	i	i
CS/C(=C/[N+](=O)[O-])Nc1cccc2c1C(C)CC2(C)C (stereo not given)	i	67	i	i	nt	i	38
Cn1nc(-c2ccccn2)nc2c(=O)n(C)c(=O)nc1-2	i	95	i	i	i	i	0.41
COc1cc(/C=N/NC(=O)CCNC(=O)c2ccccc2Cl)ccc1O	i	i	i	i	nt	i	nt
O=C(CSc1nnc(Cc2ccccc2)o1)Nc1cccc(F)c1	i	43	i	i	i	i	i
CCN(Cc1ccccc1)C(c1ccc(C)cc1)c1nnnn1C(C)(C)CC (stereo not given)	i	30	i	nt	i	i	i
COCC(=O)N1C[C@H](C)[C@@H](OC)CN(C)C(=O)c2cc(NC(=O)c3ccccc3)ccc2OC[C@@H]1C	nt	nt	nt	i	i	nt	nt
Brc1ccc(CNc2ccc3ncccc3c2)cc1	i	38.6	i	i	i	nt	i
SMILES	Mtb UGM inh	RecA intein inh	FadD28 FP inh	TcdB GH inh	BioA inh	Rv3671c protease	GFP chromo cs
[O-]C1=N/[N+](=C/c2ccc(Cl)c(Cl)c2)CC1	i	35.6	i	nt	i	i	38.3
Cc1cc2c3c(c1)C(C)CC(C)(C)N3C(=O)C2=C(C#N)C#N (stereo not given)	i	38.9	i	i	i	i	3.74
CC1=NN(c2ccc(F)cc2)C(=O)C1C(c1cccc(O)c1)c1c(C)[nH]n(-c2ccc(F)cc2)c1=O (stereo not given)	i	97	i	nt	nt	i	1.8
O=C1C(Nc2ccccc2)=C/C(=N/S(=O)(=O)c2cccs2)c2ccccc21	i	38	i	nt	i	i	0.28
CC(=O)Nc1ccc2nc(-c3ccccn3)[nH]c2c1	i	i	i	nt	i	i	nt
Cn1[nH]c(CSc2ccc(Cl)cc2)cc1=O	i	93	i	i	nt	i	27
C=C(C)CN(CC)c1nc(N)c2c(N)nc3c(c2c1C#N)CC(=O)N3C12CC3CC(CC(C3)C1)C2	i	i	i	nt	i	i	nt
CCOc1ccc(Cl)cc1C(c1c(C)[nH][nH]c1=O)c1c(C)[nH][nH]c1=O	i	97.4	i	i	i	nt	0.916
CCCCNC1C(CC)C(CCC)C(C#N)(C#N)C1(C#N)C#N (stereo not given)	i	76	i	nt	i	i	12
CCC(=O)Nc1ccc2c(c1)C(=O)N(C)C[C@@H](OC)[C@@H](C)CN(CC1CCOCC1)[C@H](C)CO2	nt	nt	nt	nt	i	nt	nt
CC(C)NC(=O)N(C)C[C@H]1OCCCC[C@H](C)Oc2ccc(NC(=O)c3ccccc3)cc2C(=O)N([C@H](C)CO)C[C@H]1C	nt	nt	nt	i	i	nt	nt
COc1ccc(S(=O)(=O)N(C)C[C@@H]2Oc3ccc(NC(=O)Cc4cn(C)c5ccccc45)cc3CC(=O)N([C@@H](C)CO)C[C@H]2C)cc1	nt	nt	nt	i	i	nt	nt
CC(C)c1ccc(N2C(=O)C(Cl)=C(N3CCOCC3)C2=O)cc1	i	i	i	i	nt	i	nt
CO[C@@H]1CN(C)C(=O)c2ccc(NC(=O)c3cccc(F)c3)cc2OC[C@@H](C)N(CC2CC2)C[C@@H]1C	nt	nt	nt	i	i	nt	nt
CCCC(=O)N(C1CC(C)C(C#N)(C#N)C1(C#N)C#N)N(C)C (stereo not given)	i	93	i	i	nt	i	4.9
C/C(=N\Nc1cc(C)nc(-c2ccccc2O)n1)c1ccccc1	i	i	i	i	nt	i	nt
CC(=O)c1cccc2c(O)c(C3=Nc4ccccc4C3=O)[nH]c12	i	41.5	i	nt	i	i	4.58
O=c1[nH]nc(CNc2ccc(C(F)(F)F)cc2)c2ccccc12	i	i	i	nt	i	i	nt
Cc1ccc(S(=O)(=O)/N=C2\C=C(Nc3cccc(C(=O)O)c3)C(=O)c3ccccc32)cc1	i	95	i	i	i	i	0.51
CCCCn1c(NS(=O)(=O)c2ccc(C)cc2)c(S(=O)(=O)c2ccccc2)c2nc3ccccc3nc21	i	83	i	i	i	i	i
CC1=NN(c2ccccc2)C(=O)/C1=C/c1cn(C)c2ccccc12	i	36.9	i	i	nt	i	i
O=C(CN1C(=O)S/C(=C\C=C\c2ccccc2)C1=O)Nc1cccc(O)c1	i	i	i	nt	i	i	nt
CCOC(=O)c1c(CC(C)C)csc1NC(=O)C(C)C	i	i	i	nt	i	i	nt
C[C@H](CO)N1C[C@H](C)[C@@H](CN(C)C(=O)Nc2ccccc2)Oc2c(NC(=O)c3cnccn3)cccc2C1=O	nt	nt	nt	i	i	nt	nt
N#Cc1c(N)n(-c2ccc(C(=O)O)cc2)c2nc3ccccc3nc12	i	i	i	i	i	i	nt
Cc1nn(-c2ccccc2)c2c1C1(C(=O)N3c4c(cccc41)C(C)CC3(C)C)C(C#N)=C(N)O2 (stereo not given)	i	49	i	i	i	i	9.7
CC(=O)Oc1ccc(/C=C2/C(=O)N(c3ccccc3)N=C2C)cc1	i	92.9	i	i	i	i	3.5
